Test results taken from PubChem BioAssay (NCATS).
Inconclusive results are not listed. The source made the active and inactive calls. Calls follow the shape of the dose curve; as a rule, active = well fitted inhibition curve with a large enough effect; inconclusive = small, poorly fitted or top-dose-only effect; inactive = flat fitted curve, though single readings scatter.

Assay: P-glycoprotein substrates identified in KB-8-5-11 adenocarcinoma cell line, qHTS therapeutic library screen (AID 1346987); also: nearly all actives have a fitted effect of over 65% in size
Conditions: KB-8-5-11 (P-gp overexpressing) viability, CellTiter-Glo, 72 h; series mostly up to 44.5 µM; activity change, negative = cytotoxicity: at the top concentration
Text: The ATP-binding cassette transporters P-glycoprotein (P-gp) is known to limit brain penetration of many chemotherapy drugs. […] As such, we developed a high-throughput screen (HTS) to identify substrates of P-gp from a series of chemical libraries including the National Center for Advancing Translational Sciences Pharmaceutical Collection NPC, 2,816 compounds), testing a total of 10,804 compounds, most of which have known mechanisms of action. We used the CellTiter-Glo viability assay to test library compounds against the parental KB-3-1 human cervical adenocarcinoma cell line and the colchicine-selected sub-line KB-8-5-11 that over-expresses P-gp. KB-8-5-11 cells were also tested in the presence of a P-gp inhibitor (tariquidar) to assess reversability of transporter-mediated resistance. Of the tested compounds, a total of 90 P-gp substrates were identified including 55 newly identified P-gp substrates. Substrates were confirmed using an orthogonal killing assay against HEK-293 cells transfected with P-gp. As exemplars, we confirmed that […] (cyclin-dependent kinase inhibitor); AT9283, (Janus kinase 2/3 inhibitor); ispinesib (kinesin spindle protein inhibitor); gedatolisib (PKI-587, phosphoinositide 3-kinase/mammalian target of rampamycin inhibitor); GSK-690693 (AKT inhibitor); and KW-2478 (heat shock protein 90 inhibitor) were substrates , and direct ATPase stimulation was assessed. ABCG2 was also found to confer high levels of resistance to AT9283, GSK-690693 and gedatolisib, while ispinesib, AT7519 and KW-2478 were weaker substrates.
The HeLa derivative cell line, KB-3-1, and its colchicine-selected, P-gp-overexpressing subline, KB-8-5-11 were maintained in DMEM with 10% FCS and Pen/Strep with glutamine at 37 degree C in 5% CO2. For KB-8-5-11 cells, colchicine was added to the medium at a concentration of 100 ng/mL. HEK-293 cells transfected with empty vector (pcDNA) or vector containing human ABCB1 (MDR-19) or ABCG2 (R-5) have been described previously (Robey, Lin, Qiu, Chan & Bates, 2011) and were maintained in EMEM supplemented with 10% FCS, Pen/Strep and glutamine with 2 mg/ml G418 to select for the expression of the transporter. Cultures were confirmed to be free of mycoplasma infection using the MycoAlert Mycoplasma Detection Kit (Lonza, Walkersville, MD). For the screen, assay medium was identical to culture medium except for KB-8-5-11 where colchicine was excluded from the medium.
All cell lines were plated into 1536-well plates at 500 cells/well in 5 uL media. Compounds were then pinned in dose-response using a 1536-head pin tool (Kalypsis, San Diego, CA) and plates were incubated at 37 degree C in 5% CO2 for an additional 72 h. CellTiter-Glo reagent (Promega) was dispensed into the wells, incubated for 5 min and luminescence was read on a ViewLux instrument (Perkin-Elmer). Cytotoxic compounds were defined as those that yielded a curve class of -1.1, -1.2, -2.1, -2.2, -2.3, or -2.4, a maximum response of >50% and an AC50 of < 10 uM. Cherry-picked hits from screening analysis were tested with both the KB pair of cell lines, and the pcDNA (empty vector control) and MDR-19 (P-gp overexpressing) pair were tested, in the absence and presence of tariquidar.
% is scaled to controls: 0 for no effect and ±100 for the full control effect; potency is read from the fitted curve at half-maximal effect.

**Q.** Which “outcome” value does the source give for O=C(O)/C=C/c1cc2c(cc1O[C@@H]1O[C@H](CO)[C@@H](O)[C@H](O)[C@H]1O)OCO2 here?
**A.** inactive

**Q.** Which “activity change, negative = cytotoxicity” value does the source give for CCCC(=O)O[C@@H]1[C@@H]2[C@@H](OC(C)=O)[C@]3(C)C(=O)[C@H]4[C@@H](OC(C)=O)C(C)(C)C[C@H]4[C@]3(C)C(=O)[C@@]2(OC(C)=O)C[C@@H]1C here?
**A.** -15.9% [at 17.3 µM] (inactive)

**Q.** With COc1ccc([C@@H]2OC[C@H]3[C@@H]2CO[C@@H]3c2ccc(OC3OC(CO)C(O)C(O)C3O)c(OC)c2)cc1OC (stereo not given in full) as the molecule, how does the “activity change, negative = cytotoxicity” value read?
**A.** -13.5% [at 17.3 µM] (inactive)

**Q.** For CC(C)(O[C@@H]1O[C@H](CO)[C@@H](O)[C@H](O)[C@H]1O)C(OC(=O)/C=C\c1ccc(O)cc1)C(=O)OCc1ccc(O[C@@H]2O[C@H](CO)[C@@H](O)[C@H](O)[C@H]2O)cc1 (stereo not given in full), which “activity change, negative = cytotoxicity” value is on record?
**A.** 4.28% [at 17.3 µM] (inactive)

**Q.** For Cc1ccc(C(=O)N(CCCN)C(c2oc3cc(Cl)ccc3c(=O)c2Cc2ccccc2)C(C)C)cc1 (stereo not given), which Potency is on record?
**A.** 0.517 µM (active)

**Q.** For CC(C)[C@@H]1C(=O)N(S(C)(=O)=O)[C@@H]2CCN(C(=O)/C=C/CN3CCCCC3)[C@H]21, which “activity change, negative = cytotoxicity” value is on record?
**A.** 5.64% (inactive)

**Q.** With Nc1nc2c(c(=O)[nH]1)C[C@@H](CCc1ccc(C(=O)N[C@@H](CCC(=O)O)C(=O)O)cc1)CN2 as the molecule, how does the Potency read?
**A.** 0.058 µM (active)

**Q.** Which “activity change, negative = cytotoxicity” value does the source give for CC(NC(=O)CCc1nc2ccccc2c(=O)[nH]1)c1ccccc1 (stereo not given) here?
**A.** -4.85% (inactive)

**Q.** For C=C1CCC2C(C(C)(C)O)CCC2(C)CC(O)C(=C)CCC1O (stereo not given), which “activity change, negative = cytotoxicity” value is on record?
**A.** 2.39% (inactive)

**Q.** For CCCOC(c1cc2nccc(C(=O)O)c2[nH]1)c1ccccc1Cl (stereo not given), which “outcome” value is on record?
**A.** inactive

**Q.** Which “outcome” value does the source give for CC(C)(C)C(=O)CN1C(=O)[C@H](NC(=O)Nc2cccc(C(=O)O)c2)CN(C2CCCCC2)c2ccccc21 here?
**A.** inactive

**Q.** Which Potency does the source give for O=C1NC(=O)C(c2cn3c4c(cccc24)CCC3)C1c1c[nH]c2ccccc12 (stereo not given) here?
**A.** 1.3 µM (active)

**Q.** Which activity change, negative = cytotoxicity does the source give for CC1(C)CCC2(C(=O)OC3OC(CO)C(O)C(O)C3O)CCC3(C)C(=CCC4C5(C)CCC(OC6OC(C(=O)O)C(OC7OC(CO)C(O)C(O)C7O)C(OC7OC(CO)C(O)C(O)C7O)C6O)C(C)(C)C5CCC43C)C2C1 (stereo not given) here?
**A.** 4.92% [at 9.29 µM] (inactive)

**Q.** Which “activity change, negative = cytotoxicity” value does the source give for CC(C)=CCC/C(C)=C/CCC1(C)Oc2c(c(O)cc3c2CN(C(CCC(=O)O)C(=O)O)C3=O)CC1O (stereo not given) here?
**A.** 7.97% [at 17.3 µM] (inactive)

**Q.** For O=C(O)c1cccc(S(=O)(=O)N2CCc3ccccc3C2)c1, which “outcome” value is on record?
**A.** inactive

**Q.** Which “outcome” value does the source give for CC(C)C1=CC2C(CC[C@]2(C)O)[C@](C)(O)CC1 (stereo not given in full) here?
**A.** inactive

**Q.** With C[C@@H]1O[C@@H](OC[C@H]2O[C@@H](Oc3cc(O)cc4c3C(=O)C(O)(Cc3ccc(O)cc3)O4)[C@H](O)[C@@H](O)[C@@H]2O)[C@H](O)[C@H](O)[C@H]1O (stereo not given in full) as the molecule, how does the “outcome” value read?
**A.** inactive [at 17.3 µM]

**Q.** For CC(C)C(C#N)O[C@@H]1O[C@H](CO[C@@H]2O[C@@H](C)[C@H](O)[C@@H](O)[C@H]2O)[C@@H](O)[C@H](O)[C@H]1O (stereo not given in full), which “outcome” value is on record?
**A.** inactive [at 17.3 µM]

**Q.** Which Potency does the source give for CNC(=O)c1ccccc1Nc1nc(Nc2ccc3c(c2OC)CCCC(N2CCN(CCO)CC2)C3)ncc1Cl (stereo not given) here?
**A.** 8.2 µM (active)

**Q.** With CC(C)=CCC[C@](C)(O[C@@H]1O[C@H](CO[C@@H]2O[C@H](CO)[C@@H](O)[C@H](O)[C@H]2O)[C@@H](O)[C@H](O)[C@H]1O)C1CC[C@]2(C)[C@@H]1[C@H](O)CC1[C@@]3(C)CC[C@H](O[C@@H]4O[C@H](CO)[C@@H](O)[C@H](O)[C@H]4O[C@@H]4O[C@H](CO)[C@@H](O)[C@H](O)[C@H]4O)C(C)(C)[C@@H]3CC[C@]12C (stereo not given in full) as the molecule, how does the activity change, negative = cytotoxicity read?
**A.** -1.53% [at 9.29 µM] (inactive)

**Q.** For CCN1CCN(Cc2ccc(NC(=O)Nc3ccc(Oc4cc(NC)ncn4)cc3)cc2C(F)(F)F)CC1, which “activity change, negative = cytotoxicity” value is on record?
**A.** 0.404% (inactive)

**Q.** With COc1cc2c(cc1OC)N1C(=O)C[C@]34C=CCN5CC[C@@H]2[C@@H](CC3)[C@]514 as the molecule, how does the “activity change, negative = cytotoxicity” value read?
**A.** 0.578% (inactive)

**Q.** With C/C=C/C1=CC2=C(CO1)C(=O)C(C)(O)C(OC(=O)c1c(C)cc(OC)cc1O)C2 (stereo not given) as the molecule, how does the “activity change, negative = cytotoxicity” value read?
**A.** -16.2% (inactive)

**Q.** For CC(C)=CCC/C(C)=C/CO[C@@H]1O[C@H](CO)[C@@H](OC(=O)/C=C/c2ccc(O)cc2)[C@H](O[C@@H]2O[C@@H](C)[C@H](O)[C@@H](O)[C@H]2O)[C@H]1O, which “activity change, negative = cytotoxicity” value is on record?
**A.** 9.22% [at 17.3 µM] (inactive)

**Q.** Which “activity change, negative = cytotoxicity” value does the source give for OC[C@@]1(O)CO[C@@H](OC[C@H]2O[C@@H](Oc3c[nH]c4ccccc34)[C@H](O)[C@@H](O)[C@@H]2O)[C@@H]1O here?
**A.** -15.8% [at 17.3 µM] (inactive)

**Q.** Which “outcome” value does the source give for CC1=C(C(=O)O)/C(=C\CO[C@@H]2O[C@H](CO)[C@@H](O)[C@H](O)[C@H]2O)C(OC(=O)/C=C/c2ccc(O)cc2)C1 (stereo not given in full) here?
**A.** inactive [at 17.3 µM]

**Q.** For CC1(C)C[C@H](O)C[C@@]2(C)OC(=O)C=C12, which “activity change, negative = cytotoxicity” value is on record?
**A.** 5.98% [at 93.4 µM] (inactive)

**Q.** With CC(=O)OC1C(=O)C2(C)C(O)CC3OCC3(OC(C)=O)C2C(OC(=O)c2ccccc2)C2(O)CC(OC(=O)C(O)C(NC(=O)c3ccccc3)c3ccccc3)C(C)=C1C2(C)C (stereo not given) as the molecule, how does the Potency read?
**A.** 1.3 µM (active)

**Q.** Which “activity change, negative = cytotoxicity” value does the source give for CC1(C)CCC[C@]2(C)[C@H]3CC(=O)O[C@]3(C)CC[C@@H]12 here?
**A.** 1.34% (inactive)

**Q.** For c1ccc(N2CCN(CCc3nn[nH]n3)CC2)cc1, which “activity change, negative = cytotoxicity” value is on record?
**A.** -6.1% (inactive)

**Q.** For O=C1CCC=CC1(O)C(=O)OCc1ccccc1O[C@@H]1O[C@H](CO)[C@@H](O)[C@H](O)[C@H]1O (stereo not given in full), which “activity change, negative = cytotoxicity” value is on record?
**A.** -6.72% [at 17.3 µM] (inactive)

**Q.** With c1cc(Nc2cc(C3CC3)[nH]n2)nc(Nc2ccc3nc[nH]c3c2)n1 as the molecule, how does the Potency read?
**A.** 6.51 µM (active)

**Q.** Which “activity change, negative = cytotoxicity” value does the source give for CC(O)c1cc(C(=O)N[C@@H](C)Cn2ccc(-c3ccc(C#N)c(Cl)c3)n2)n[nH]1 (stereo not given in full) here?
**A.** -9.02% (inactive)

**Q.** Which “outcome” value does the source give for COc1cc(C)c(C(=O)O[C@H]2[C@@H](OC(C)=O)[C@H](n3ccc(=O)[nH]c3=O)O[C@@H]2CO)c(OC)c1 here?
**A.** inactive [at 17.3 µM]

**Q.** For CC1=CC(=O)C(=C(C)C)CC2C1CCC2(C)O (stereo not given), which “activity change, negative = cytotoxicity” value is on record?
**A.** -3.42% (inactive)

**Q.** For O=C(O)c1ccc(CN2CCC(CN[C@@H]3C[C@H]3c3ccccc3)CC2)cc1, which “activity change, negative = cytotoxicity” value is on record?
**A.** -1.3% (inactive)

**Q.** For O=C(Nc1c(-c2cccs2)nc2ccccn12)c1ccc(Cl)cc1, which “activity change, negative = cytotoxicity” value is on record?
**A.** 3.53% (inactive)

**Q.** With COc1cc2c(cc1OC)CC(=O)N(CCCNC[C@H]1Cc3cc(OC)c(OC)cc31)CC2 as the molecule, how does the “outcome” value read?
**A.** inactive

**Q.** Which “activity change, negative = cytotoxicity” value does the source give for CC/C=C/CC1=C(CCCCC(CCC(=O)O)OC(C)=O)CCC1=O (stereo not given) here?
**A.** -17.4% (inactive)

**Q.** With C/C=C/c1ccc2oc(-c3ccc(O)c(OC)c3)c(C)c2c1 as the molecule, how does the “activity change, negative = cytotoxicity” value read?
**A.** -9.73% (inactive)
